For the test, the system named is CRL-7250. Kind of test: qHTS assay to identify novel small-molecules to repurpose for Merkel cell carcinoma treatment (AID 1296009). Also: nearly all actives have a fitted effect of over 60% in size. To be noted: MCC and control cell lines, CellTiter-Glo viability, 72 h; series mostly up to 92 µM. The essentials: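 Viability readout: ATP luminescence (CellTiter-Glo) after 72 hr drug exposure at 37 degree celsius. Dose-response format was 8 points for NPC and 11 points for MIPE; data normalized to in-plate controls.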
(In general: In qHTS, concentration-response curves come from the screen itself.)

Structures are written as SMILES. Inconclusive results are not listed. Entries that show only a call come without a potency. The source made the active and inactive calls. Calls follow the shape of the dose curve; as a rule, active = well fitted inhibition curve with a large enough effect; inconclusive = small, poorly fitted or top-dose-only effect; inactive = flat fitted curve, though single readings scatter. Square brackets hold non-standard residues; d marks the D form. Peptide text beside a SMILES is read from it. PhLac = O=C(O)[CH](O)Cc1ccccc1; NMeV = CN[CH](C(=O)O)C(C)C

`CC(C)C(C(=O)N1CCCC1C(=O)O)N(C)C(=O)C(O)Cc1ccccc1` (configuration not stated) (H-[PhLac]-[NMeV]-Pro-OH; configuration not given here): the Potency entry was “inactive”.
For `CC1=C(CO)CC(C(C)C2CCC3C4CC=C5CC(OC6OC(COC7OC(CO)C(O)C(O)C7O)C(O)C(O)C6O)CC(O)C5(C)C4CCC23C)OC1=O` (configuration not stated), the Potency entry was “inactive”.
On the same count and under the same terms, next, `CON(C)C(=O)[C@H](O)[C@H](Cc1ccccc1)NC(=O)c1cc2cc(Cl)ccc2[nH]1`: “inactive”.
Still for that read-out and setting: next, `CC(CC12CCCN1C(=O)C1CCCN1C2=O)OC(N)=O` (configuration not stated): “inactive”; `C/C=C/[C@@H]1C=C[C@@H]2C[C@H](C)CC[C@H]2[C@]1(C)/C(O)=C1/C(=O)[C@@H](CO)N(C)C1=O`: “inactive”; `C=C1CCC2C(C)(C)CCC[C@]2(C)[C@H]1CC/C(C)=C/C(=O)O` (some centres not stated): “inactive”.
`C=CCCN1CCC2(CC1)CN(C(=O)c1c(F)cccc1F)c1ccc(Cl)cc12`: the Potency result was “inactive”.
The same measure, in the same setting: the value for `Cc1occc(=O)c1O[C@@H]1O[C@H](COC(=O)CC(C)(O)CC(=O)O)[C@@H](O)[C@H](O)[C@H]1O` (some centres not stated) was “inactive”; that for `COc1ccc(/C=C\C(=O)O)c(O[C@@H]2O[C@H](CO)[C@@H](O)[C@H](O)[C@H]2O)c1` was “inactive”.
For the compound `CC(=O)OCC1OC(O[C@H]2CC[C@@]3(C)C(CC[C@]4(C)C3CC=C3[C@@H]5CC(C)(C)CC[C@]5(C(=O)O)CC[C@]34C)[C@]2(C)CO)C(O)C(O)C1OC1OC(C)C(O)C(OC2OCC(O)C(O)C2O)C1O` (some centres not stated), the outcome is “inactive [at 9.27 µM]”.
Turning to `COc1ccccc1-c1ccc(-c2cn(C(=O)N3CCCCC3Cc3ccccc3)nn2)cc1` (configuration not stated), the Potency result is “inactive”.
With `CC(=O)C1CCC(=O)N1Cc1ccccc1` (configuration not stated), the Potency entry was “inactive”.
The same measure, in the same setting: next, `Nc1nc2c(s1)CCN(Cc1ccc(Cl)cc1)CC2`: “inactive”.
Regarding `C[C@@H]1O[C@@H](O[C@H]2[C@H](OC(=O)[C@]34CCC(C)(C)C[C@H]3C3=CCC5[C@@]6(C)C[C@@H](O)[C@@H](O[C@@H]7O[C@H](CO)[C@@H](O)[C@H](O)[C@H]7O)[C@@](C)(CO)C6[C@H](O)C[C@@]5(C)[C@]3(C)CC4)OC[C@H](O)[C@@H]2O)[C@H](O)[C@H](O[C@@H]2OC[C@](O)(CO)[C@H]2O)[C@H]1O[C@@H]1OC[C@@H](O)[C@H](O[C@H]2O[C@H](C)[C@@H](O)[C@H](O)[C@@H]2O)[C@H]1O` (some centres not stated), the outcome was “inactive [at 9.27 µM]”.
In the case of `COc1cc(OC)cc(-c2ccc3c(-c4ccc(F)cc4)[nH]nc3n2)c1`, the Potency entry was “inactive”.
Regarding `CCOC(=O)c1cc(C#N)c(N2CCC(C(=O)NS(=O)(=O)Cc3ccccc3)CC2)nc1C`, the Potency entry is “inactive”.
As to `O[C@@](Cc1ncc(CC2(C(F)(F)F)CC2)[nH]1)(c1ccc(-n2cccn2)cc1)C(F)(F)F`, the Potency entry was “inactive”.
As to `C[C@@H]1O[C@@H](O[C@H]2[C@H](O)[C@@H](C(=O)O)O[C@@H](O[C@H]3CC[C@@]4(C)C(CC[C@]5(C)C4CC=C4C6CC(C)(C)CC[C@]6(C(=O)O)CC[C@]45C)C3(C)C)[C@@H]2O[C@@H]2O[C@H](CO)[C@@H](O)[C@H](O)[C@H]2O)[C@H](O)[C@H](O)[C@H]1O` (some centres not stated), the outcome was “inactive [at 9.27 µM]”.
In the case of `CCn1c(=O)n([C@H]2CCCN(c3nccc(-c4cc5ccccc5o4)n3)C2)c2ccccc21`, the Potency entry is “inactive”.
With `CC(=O)N[C@@H](Cc1c[nH]c2ccccc12)C(=O)N[C@@H](CCC(=O)O)C(=O)N[C@@H](Cc1cnc[nH]1)C(=O)N[C@@H](CC(=O)O)C(=O)Nc1ccc2c(C(F)(F)F)cc(=O)oc2c1` (HELM PEPTIDE1{[ac].W.E.H.D.[O=c1cc(C(F)(F)F)c2ccc(N[*:1])cc2o1]}$$$$V2.0), the Potency entry is “inactive”.
Still for that read-out and setting: the value for `CC(=O)[C@H]1CC[C@H]2[C@@H]3CC=C4C[C@@H](OS(=O)(=O)O)CC[C@]4(C)[C@H]3CC[C@]12C` was “inactive”.
`COc1cc(C2Oc3c(OC)cc(CCCO)cc3C2CO)ccc1O` (configuration not stated): the Potency entry was “inactive”.
With `C[C@@H]1O[C@@H](O[C@@H]2[C@@H](O)[C@H](O[C@H]3CC[C@@]4(C)C(CC[C@]5(C)C4CC=C4[C@@H]6CC(C)(C)CC[C@]6(C(=O)O[C@@H]6O[C@H](CO)[C@@H](O)[C@H](O)[C@H]6O)CC[C@]45C)C3(C)C)O[C@H](C(=O)O)[C@H]2O)[C@H](O)[C@H](O)[C@H]1O` (some centres not stated), the outcome was “inactive [at 9.27 µM]”.
`O=C(O)Cc1cc(I)c(Oc2ccc(O)c(I)c2)c(I)c1`: the Potency entry is “inactive”.
In the case of `OCC1=CC[C@@H]2C=CO[C@@H](O[C@@H]3O[C@H](CO)[C@@H](O)[C@H](O)[C@H]3O)[C@H]12`, the Potency result is “inactive”.
`CC(=O)OC1CC(C)C2(CCC3(CC(=O)OC3O)O2)C2(C)CCCC(C)(C)C12` (configuration not stated): the Potency result was “inactive”.
Take `N[C@@]1(C(=O)O)CC[C@H]2[C@H](C(=O)O)[C@H]21`: the Potency entry is “inactive”.
On the same count and under the same terms, the value for `CC(=O)C=C=C1C(C)(C)CC(O[C@@H]2O[C@H](CO)[C@@H](O)[C@H](O)[C@H]2O)CC1(C)O` (some centres not stated) was “inactive”.
On to `COc1cc(C)c(C(=O)OC2C(C)OC(OC3CCC(C)C4C3C=C(C)C3/C(C)=C\CC/C(C)=C/C5(C)C=C(C(=O)O)C(C)CC56OC(=O)/C(=C(\O)C34C)C6=O)C(O)C2O)c(OC)c1` (configuration not stated), for which the outcome was “inactive [at 9.27 µM]”.
In the case of `COc1ccc(/C=C/C(=O)O[C@@H]2[C@@H](OC(C)=O)[C@@H](OC(C)=O)[C@H](O[C@H]3[C@@H]4C=CO[C@@H](O[C@@H]5O[C@H](CO)[C@@H](O)[C@H](O)[C@H]5O)[C@@H]4[C@@]4(CO)O[C@@H]34)O[C@H]2C)cc1`, the Potency entry was “inactive”.
For `C[C@H]1/C=C/C=C/C=C/C=C/C=C/[C@@H](O)[C@H](C(=O)O)[C@H](O)C[C@H](O)CCC[C@H](O)C[C@H](O)C[C@H](O)[C@@H](C)C(=O)O[C@@H]1C`, the Potency entry was “inactive”.
On to `CC1(C)C(=O)N2c3ccccc3[C@]3(CC(n4cnc5ccccc5c4=O)C(=O)O3)[C@H]2N1O` (some centres not stated), for which the Potency result is “inactive”.
Still for that read-out and setting: next, `CC12CCC3c4ccc(OC5OC(C(=O)O)C(O)C(O)C5O)cc4CCC3C1CCC2O` (configuration not stated): “inactive”.
Take `C=C1CC[C@H]2[C@@](C)(CCC(OC3OC(CO)C(O)C(O)C3O)[C@@]2(C)CO)C1C(=O)CC1=CCOC1=O` (some centres not stated): the Potency result was “inactive”.
Still for that read-out and setting: the value for `O=C(/C=C/c1ccc(O)cc1)OC[C@H]1O[C@@H](OC(=O)/C=C/c2ccccc2)[C@H](O)[C@@H](O)[C@@H]1O` was “inactive”; that for `COC(=O)[C@@H]1C2CC3c4[nH]c5ccccc5c4CCN3CC2CC[C@@H]1O` (some centres not stated) was “inactive”.
For `COCC(=O)N1CCc2cc(-c3csc(NC(=O)c4cc(OC)cc(OC)c4)n3)ccc21`, the Potency result was “inactive”.
In the case of `COC(=O)C1=COC(OC2OC(CO)C(O)C(O)C2O)C2C1C=CC2(O)CO` (configuration not stated), the Potency result is “inactive”.
For `CC(C)CC(=O)OC[C@@]1(O)C[C@@]23CC[C@H]4[C@@](C)(CCC[C@@]4(C)C(=O)O)[C@@H]2CC[C@@H]1C3`, the Potency result is “inactive”.
`COc1c2c(c(C)c3c1C(=O)OC3)OC1(C)CC(O)C34OC(OC)(CC(OC(C)=O)C3(C)C1C2)OC4(C)C` (configuration not stated): the Potency result was “inactive”.
Turning to `C/C1=C\CC[C@H](C)CCO[C@@H]2O[C@H](CO[C@@H]3OC[C@](O)(COC1=O)[C@H]3O)[C@@H](O)[C@H](O)[C@H]2O`, the Potency result is “inactive”.
`CC(=O)OC1C(O)C2C(C)C3=CC(=O)OC3(O)CC2C2(C)CCCC(C)(CO)C12` (configuration not stated): the Potency entry was “inactive”.
For `CC(O)CCC1C(CO[C@@H]2O[C@H](CO)[C@@H](O)[C@H](O)[C@H]2O)CC(O)CC1(C)C` (some centres not stated), the Potency entry was “inactive”.
Turning to `C=C1C(=O)OC2CC(C)=C(C(C)CCCO)C(O)C12` (configuration not stated), the Potency entry was “inactive”.
Turning to `COC(=O)C1=COC(O[C@@H]2O[C@H](COC(=O)/C=C/c3ccc(O)cc3)[C@@H](O)[C@H](O)[C@H]2O)C2C(CO)=CCC12` (some centres not stated), the Potency result is “inactive”.
Still for that read-out and setting: next, `O=C(NCc1ccc(F)cc1)C(=O)c1c[nH]c2ccccc12`: “inactive”; `COc1c(O)cc2c(c1O)C(=O)O[C@H](C)[C@H]2O`: “inactive”.
Same read-out and setting: the value for `CC(=O)OC[C@]1(O)[C@H]2[C@H](OC(=O)CC(C)C)OC=C(CO[C@@H]3O[C@H](CO)[C@@H](O)[C@H](O)[C@H]3O)[C@H]2C[C@@H]1O` was “inactive”.
In the case of `CC12CC(c3ccoc3)OC(=O)C1CCC1(C)C2CCC(O)C1(C)O` (configuration not stated), the Potency result was “inactive”.
In the case of `Cc1c(CN(C)C(=O)/C=C/c2cnc3c(c2)CCC(=O)N3)oc2ccccc12`, the Potency entry was “inactive”.
Take `CC(=O)OCC1=C[C@H](O)[C@@H]2C(C(=O)O)=CO[C@@H](O[C@@H]3O[C@H](CO)[C@@H](O)[C@H](O)[C@H]3O)[C@H]12`: the Potency entry is “inactive”.
The same measure, in the same setting: next, `CC(C)C(CO)Nc1nc(Nc2ccc(C(=O)O)c(Cl)c2)c2ncn(C(C)C)c2n1` (configuration not stated): “inactive”.
The same measure, in the same setting: next, `CC/C(=C(\c1ccc(O)cc1)c1ccc(OCCNC)cc1)c1ccccc1`: “inactive”; `CNC(=O)c1ccc2cc([C@@]3(O)CCn4cncc43)ccc2c1`: “inactive”.
Same read-out and setting: next, `COC(=O)c1cc(Br)cnc1N1CCC(NC2CCCCC2)C(O)C1` (configuration not stated): “inactive”; `O=C(OC[C@@]1(O)CO[C@@H](O[C@H]2[C@H](Oc3ccc(O)cc3)O[C@H](CO)[C@@H](O)[C@@H]2O)[C@@H]1O)c1ccc(O)cc1`: “inactive”; `COc1c2c(c(C)c3c1C(=O)OC3)O[C@@]1(C)CC(O)C(C(C)(C)O)[C@](C)(CCC(=O)O)[C@H]1C2` (some centres not stated): “inactive”.

The values above are taken from PubChem BioAssay (NCATS).
